Sampled rows, rich in hits. Any-hit rate of the full collection: about 2.6%.
KCNH2 WT inh: inhibitors of human wildtype KCNH2 potassium channel; Q12809; U2OS, BacMam KCNH2, thallium flux FluxOr; active compounds read low; activity change, % at 1.84 µM; hit rate 0.37% among 340,000;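 active = maximum activity change below -70%; inconclusive = maximum activity change between -70% and -50%; inactive = maximum activity change above -50%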; also: % is scaled to controls: 0 for no effect and ±100 for the full control effect
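U2OS cells transduced with wild-type KCNH2 virus are loaded with FluxOr dye for 45 min, and thallium flux is measured in kinetic reads before and after stimulation buffer. Rate constants are normalized to DMSO controls.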
KCNH2 3.1 block: inhibitors of human KCNH2 3.1 potassium channel isoform; U2OS KCNH2 3.1, thallium flux FluxOr; active compounds read low; activity change, % (tested at about 1.8 µM); hit rate 0.95% among 340,000; AID 720553;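 active = maximum activity change below -70%; inconclusive = maximum activity change from -70% to -50%; inactive = maximum activity change above -50%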;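 also: thallium influx rate constant from kinetic fluorescence after stimulation buffer; % is scaled to controls: 0 for no effect and ±100 for the full control effect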
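Thallium flux read-out: FluxOr dye with Red40 quencher in HBSS/HEPES, 45 min at RT. Rate constants from kinetic reads were normalized to positive and negative DMSO controls. Cells: U2OS virally expressing the 3.1 isoform.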
p53 reactivator: restores transcriptional activity of mutant p53. H1299 p53-A138V BP100-luciferase reporter, luminescence, 24 h. Potency, µM (doses to about 92.2 µM), inactives show at the highest dose activity change, positive = activation, actives largely listed as activators. hit rate 0.063% among 320,000. AID 504706; active = well fitted activation curve with a large enough effect; inconclusive = small, poorly fitted or top-dose-only effect; inactive = no such curve, though single readings can be large or run the other way; also: potency is read from the fitted curve at half-maximal effect; % of control where 0% means no effect; nearly all actives have a fitted effect of over 45% in size
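H1299 (p53-null), stable ts p53-A138V + BP100-Luc; 1000 cells/well, Opti-MEM/10% FBS; cpd 4 pt, 1:5; 24 h, 37 deg C, 5% CO2; detection reagent 10 min RT; luminescence.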
TRPV1 agonist: human TRPV1 agonism. Q8NER1. TRPV1-expressing cells, Fluo-8 calcium influx, agonist mode. activation, % at 8.33 µM. hit rate 0.19% among 320,000; in the data active = activation above about 80%; inconclusive = between about 30% and that limit; also: 0% is about no effect
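TRPV1-expressing cells were cultured overnight at 35.5C and loaded with Fluo-8 calcium dye for 40 to 90 min at room temperature. After a 10 s baseline, compound was added and calcium influx was read kinetically for 3 min (ex 480/em 520 nm).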
ClpP mod: qHTS Assay for Activators of ClpP. ATP-dependent Clp protease proteolytic subunit (Bacillus subtilis (strain 168)), P80244. purified B. subtilis ClpP, FRET peptide cleavage, 20 min. Potency, µM (highest dose often 57.5 µM), for the others: at the highest dose activity change, negative = active. hit rate 1.9% among 340,000. AID 651965, 2013; active = well fitted falling curve with a large enough effect; inconclusive = small, poorly fitted or top-dose-only effect; inactive = no such curve, though single readings can be large or run the other way; also: potency is read from the fitted curve at half-maximal effect; the source files actives as falling curves though it sought activators and does not explain the sign; nearly all actives have a fitted effect of over 65% in size
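Buffer: 100 mM Tris/HCl pH8, 100 mM KCl, 0.05% low protease BSA, 2.5% glycerol, 0.01% Tween-20. ClpP 10 microg/mL final; 20 min RT; delta FRET normalized to ADEP and DMSO controls.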
TRPV1 potentiator: human TRPV1 potentiation; TRPV1-expressing cells, Fluo-8 calcium influx, capsaicin EC20 potentiation; potentiation, % at 8.33 µM; hit rate 0.02% among 320,000; in the data active = potentiation above about 80%; inconclusive = between about 30% and that limit; also: 0% is about no effect
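TRPV1-expressing cells were cultured overnight at 35.5C and loaded with Fluo-8 calcium dye for 40 to 90 min at room temperature. After a 10 s baseline, compound was added and calcium influx was read kinetically for 3 min (ex 480/em 520 nm).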
* marks the source's active call; other numbers are inactive results; ? = inconclusive; . = no result given; ! = a repeat was not active.

SMILES | KCNH2 WT inh | KCNH2 3.1 block | p53 reactivator | TRPV1 agonist | ClpP mod | TRPV1 potentiator
CCCC(c1nnnn1CC(=O)OCC)N(Cc1cc2ccc(C)cc2[nH]c1=O)C1CCCC1 (configuration not stated) | -5 | -23 | -1% | 6 | 18µM* | -1
COc1cc(Cl)cc(/C=C/c2ccc3ccccc3n2)c1OC(C)=O | -7 | -2 | ? | -5 | 25µM* | -2
CCCCCCCCCCCCCCCC[n+]1ccc(C)cc1 | . | . | . | . | -1% | .
COc1ccc2[nH]c(=O)c(CNC3CCCCC3)cc2c1 | 4 | 2 | -4% | 6 | 16µM* | -5
Cc1ccc(-c2noc(/C=C/c3ccccc3)n2)cc1 | -10 | ? | 4% | -1 | -8% | 9
CC1(C(=O)NCc2ccccc2Br)CCN1Cc1ccc(-c2ccccn2)cc1 (configuration not stated) | . | . | . | . | -2% | .
CCCS(=O)(=O)NC(=O)C1(C)CCN(C(=O)c2ccc(OC)cc2OC)C1 (configuration not stated) | . | . | . | . | -1% | .
C=CCn1cc(/C=N/Nc2nc3ccccc3[nH]2)c2ccccc21 | 4 | ? | 32µM* | 5 | -1% | -8
COc1ccc(C(=O)COc2ccccc2C#N)cc1 | 1 | -5 | 32µM* | 2 | -1% | 4
Cc1ccc(NS(=O)(=O)c2ccc(NC(=O)CSc3ccc(Cl)cc3)cc2)c(C)c1 | -9 | 0 | -7% | 2 | 1% | 13
COc1ccc(NC(=O)N2CCN(c3cc(-c4noc(C)n4)ccc3C)CC2)c(OC)c1 | . | . | . | . | 2% | .
CCCCNC(=O)Cn1cnc2sc(C(=O)OCC)c(C)c2c1=O | 3 | 0 | -4% | 5 | -6% | -2
O=C(CN1C(=O)C2(SCC(=O)N2c2cccc(Cl)c2)c2ccccc21)NCc1ccccc1 (configuration not stated) | . | . | . | . | 1% | .
Cc1cc(C)n(CC(O)Cn2c(C)c(C)c3ccccc32)n1 (configuration not stated) | -5 | -4 | -5% | 3 | 32µM* | -8
O=C(NC1CC1)C1=NOC(CNc2ncc(C(F)(F)F)cc2Cl)C1 (configuration not stated) | 20 | -2 | 1% | 80* | 1% | -5
COc1ccc(-n2c(SCC(=O)Nc3ccccc3OC)nc(O)cc2=O)cc1 | -1 | 3 | -2% | -7 | 35µM* | 6
Cc1ccc(O)c(NC(=O)c2ccccc2-c2ccccc2C(=O)O)c1 | 8 | 1 | 1% | 2 | 25µM* | 2
CCN(CC)S(=O)(=O)c1ccc(NC(=O)c2cc(-c3cccs3)nc3ccccc23)cc1 | -23 | -2 | 4% | 1 | 28µM* | 21
CCOc1ccc(CN(C)CC(=O)NCc2ccccc2Cl)cc1 | -85* | 8 | 9% | ? | . | 9
Cc1cc2c(cc1C)-n1nnnc1C(N(Cc1ccccc1)Cc1ccccc1)C(=O)N2 (configuration not stated) | . | . | . | . | -8% | .
CC(=O)c1c(C)n(-c2ccc(C)cc2)c2ccc(OC(=O)COc3ccccc3)cc12 | . | . | . | . | 0% | .
CN1CCN(c2nc(-c3ccco3)cc(C(F)(F)F)n2)CC1 | 44 | -6 | 2% | 10 | -30% | -14
Cc1cccn2cc(-c3ccc(S(=O)(=O)N4CCCCC4)cc3)nc12 | 7 | -9 | 1% | 4 | . | 4
CCc1ccc(CN2CCc3nc(Nc4ccc5c(c4)OCCO5)ncc3C2)cc1 | . | . | . | . | -4% | .
OCC[N+]1(CCc2ccccc2)CCOCC1 | . | . | . | . | 1% | .
SMILES | KCNH2 WT inh | KCNH2 3.1 block | p53 reactivator | TRPV1 agonist | ClpP mod | TRPV1 potentiator
O=C(CSc1nc2ccccc2o1)N1N=C(c2cccs2)CC1c1ccc(F)cc1 (configuration not stated) | 13 | -10 | 1% | 11 | 32µM* | -5
CCOc1ccc(C(=O)NCc2ccc3c(c2)CCN3C(=O)c2ccc(C)cc2)cc1OCC | . | . | . | . | -6% | .
Cc1cc(=O)oc2cc(OCC(=O)N3CCc4ccccc4C3)ccc12 | -1 | -6 | -19% | 6 | 25µM* | 6
CCOC(=O)c1c(C)nc2sccn12 | 12 | -95* | -4% | -3 | -1% | 8
O=C(OCC(=O)N(Cc1ccccc1)Cc1ccccc1)c1ccccc1NCCO | 2 | ? | -1% | -2 | . | 15
Cc1cc(=O)n(C(C)Cc2ccccc2)n1C(C)Cc1ccccc1 (configuration not stated) | 4 | -13 | . | . | 32µM* | .
CC1CCCCN1S(=O)(=O)c1ccc(C(=O)Nc2ccccc2-c2nc3ccccc3[nH]2)cc1 (configuration not stated) | -4 | 4 | -6% | 6 | 13µM* | 1
CCCCNC(=O)CC1N=C2c3ccccc3N=C(SCC(=O)NCc3ccccc3Cl)N2C1=O (configuration not stated) | . | . | . | . | 18µM* | .
CCOC(=O)CCCSc1nnc(CCCCCN2C(=O)c3cccc4cccc(c34)C2=O)o1 | 3 | 4 | -28% | 2 | 28µM* | -2
CC(/C=N\NC(=O)CN1CCN(S(=O)(=O)c2ccc(C)cc2)CC1)=C\c1ccccc1 | -8 | -84* | -13% | 21 | 1% | 0
Cc1ccc2c(C)ccnc2c1 | . | . | . | . | -11% | .
CCCN(C(=O)C(C)Oc1cccc(Cl)c1)c1c(N)n(Cc2ccccc2)c(=O)[nH]c1=O (configuration not stated) | 5 | 0 | 1% | 7 | 0% | 0
O=C(c1cc(-c2cccc(O)c2)on1)N1CCCCC1 | -2 | 3 | 11% | 7 | -3% | 10
CCCCNC(=O)c1ccc2c(c1)NC(=O)C(CS(=O)(=O)Cc1cccc(C)c1)N2 (configuration not stated) | . | . | . | . | 32µM* | .
COCCCNC(=O)CN1C(=O)c2cccnc2Sc2ccccc21 | . | . | . | . | 1% | .
CCOC(=O)c1cc2c(=O)n3ccccc3nc2n(CCOC)c1=NC(=O)C(C)(C)Oc1ccc(Cl)cc1 | . | . | . | . | -19% | .
Cc1ccc(CSc2ccc(-c3ccc4c(c3)OCO4)nn2)cc1 | 13 | -4 | 5% | 9 | 28µM* | 20
c1ccc(CCN(Cc2ccccc2)C2CCN(C3CCCC3)CC2)cc1 | 12 | -88* | 12% | 7 | . | -11
COc1ccc(/C=C/CN2CCCC(C(=O)c3ccc(OC)c(F)c3)C2)cc1 (configuration not stated) | -12 | -90* | 2% | 1 | . | 3
Cc1ccc(S(=O)(=O)NCC(=O)NCC(=O)NCCc2ccc(Cl)cc2)cc1C | -14 | 11 | . | . | -4% | .
COc1cc2c(cc1NC(=O)CSc1nc3cc(Cl)ccc3s1)oc1ccccc12 | -2 | -3 | 3% | -2 | 5.6µM* | 2
CCOc1ccc(CCNC(=O)CSc2cc(=O)n(CC)c3ccccc23)cc1OCC | 1 | 4 | -7% | -1 | 32µM* | -1

Screening results deposited in PubChem BioAssay by National Center for Advancing Translational Sciences (NCATS).
